Measured values published in the supplement of paper PMC8728848.
The entries come from a sample that favours the strongest signals as a whole.

Tests used:
Experiment in all cases: glycan array binding signal (z-score within array); higher = stronger binding
Settings in all cases: glycan notation: IUPAC condensed, linker removed
[1] = target: Gal(b1-4)GlcNAc(b1-3)Gal(b1-4)GlcNAc(b1-3)Gal(b1-4)GlcNAc(b1-3)Gal(b1-4)GlcNAc(b1-3)Gal(b1-4)GlcNAc(b1-2)Man(a1-3)[Gal(b1-4)GlcNAc(b1-3)Gal(b1-4)GlcNAc(b1-3)Gal(b1-4)GlcNAc(b1-3)Gal(b1-4)GlcNAc(b1-3)Gal(b1-4)GlcNAc(b1-2)Man(a1-6)]Man(b1-4)GlcNAc(b1-4)GlcNAc
Outline: (§1)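 Arrays were curated from the Consortium for Functional Glycomics database, 3228 in total, and kept only where the protein sequence was available. Binding is expressed as a within-array Z-score. This score was averaged across arrays of the same protein sequence at different concentrations or buffers and across linkers, and negative values can be read as non-binding.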

[2] = target: Gal(b1-4)GlcNAc(b1-3)Gal(b1-4)GlcNAc(b1-3)Gal(b1-4)GlcNAc(b1-3)Gal(b1-4)GlcNAc(b1-3)Gal(b1-4)GlcNAc(b1-2)Man(a1-3)[Gal(b1-4)GlcNAc(b1-3)Gal(b1-4)GlcNAc(b1-3)Gal(b1-4)GlcNAc(b1-3)Gal(b1-4)GlcNAc(b1-3)Gal(b1-4)GlcNAc(b1-2)Man(a1-6)]Man(b1-4)GlcNAc(b1-4)[Fuc(a1-6)]GlcNAc
Outline: as §1

[3] = target: Gal(b1-4)GlcNAc(b1-3)Gal(b1-4)GlcNAc(b1-3)[Gal(b1-4)GlcNAc(b1-3)Gal(b1-4)GlcNAc(b1-6)]GalNAc
Outline: as §1

[4] = target: Gal3S(b1-3)GlcNAc
Outline: as §1

[5] = target: Gal3S6S(b1-4)GlcNAc6S
Outline: as §1

[6] = target: Gal6P(b1-4)GlcNAc
Outline: as §1

[7] = target: GalNAc(b1-3)Gal(a1-6)Gal(b1-4)Glc
Outline: as §1

[8] = target: GalNAc(b1-4)GlcNAc(b1-2)Man
Outline: as §1

[9] = target: GalNAc3S(b1-4)[Fuc(a1-3)]GlcNAc
Outline: as §1

[10] = target: GlcA(b1-3)GlcNAc
Outline: as §1

[11] = target: GlcNAc(b1-2)Man(a1-3)[GlcNAc(b1-2)Man(a1-6)]Man(b1-4)GlcNAc(b1-4)GlcNAc
Outline: as §1

[12] = target: GlcNAc(b1-2)[GlcNAc(b1-4)]Man(a1-3)[GlcNAc(b1-4)][GlcNAc(b1-2)[GlcNAc(b1-6)]Man(a1-6)]Man(b1-4)GlcNAc(b1-4)[Fuc(a1-6)]GlcNAc
Outline: as §1

[13] = target: GlcNAc(b1-3)Gal(b1-3)GalNAc
Outline: as §1

[14] = target: GlcNAc(b1-3)Gal(b1-4)Glc
Outline: as §1

[15] = target: GlcNAc(b1-3)Gal(b1-4)GlcNAc
Outline: as §1

[16] = target: GlcNAc(b1-3)Gal(b1-4)GlcNAc(b1-3)Gal(b1-4)GlcNAc(b1-3)Gal(b1-4)GlcNAc(b1-2)Man(a1-3)[GlcNAc(b1-3)Gal(b1-4)GlcNAc(b1-3)Gal(b1-4)GlcNAc(b1-3)Gal(b1-4)GlcNAc(b1-2)Man(a1-6)]Man(b1-4)GlcNAc(b1-4)[Fuc(a1-6)]GlcNAc
Outline: as §1

[17] = target: GlcNAc(b1-3)Gal(b1-4)GlcNAc(b1-6)[GlcNAc(b1-3)Gal(b1-3)]GalNAc
Outline: as §1

[18] = target: Man(a1-2)Man(a1-3)[Man(a1-6)]Man(a1-6)[Man(a1-2)Man(a1-3)]Man(b1-4)GlcNAc(b1-4)GlcNAc
Outline: as §1

[19] = target: Man(b1-4)GlcNAc
Outline: as §1

[20] = target: Neu5Ac(a2-3)Gal(b1-3)GalNAc6S
Outline: as §1

[21] = target: Neu5Ac(a2-3)Gal(b1-3)GlcNAc6S
Outline: as §1

[22] = target: Neu5Ac(a2-3)Gal(b1-3)[Fuc(a1-4)]GlcNAc(b1-3)Gal(b1-4)[Fuc(a1-3)]GlcNAc
Outline: as §1

[23] = target: Neu5Ac(a2-3)Gal(b1-4)GlcNAc(b1-2)[Neu5Ac(a2-3)Gal(b1-4)GlcNAc(b1-4)]Man(a1-3)[GlcNAc(b1-4)][Neu5Ac(a2-3)Gal(b1-4)GlcNAc(b1-2)[Neu5Ac(a2-3)Gal(b1-4)GlcNAc(b1-6)]Man(a1-6)]Man(b1-4)GlcNAc(b1-4)GlcNAc
Outline: as §1

[24] = target: Neu5Ac(a2-3)Gal(b1-4)GlcNAc(b1-6)[Gal(b1-3)]GalNAc
Outline: as §1

[25] = target: Neu5Ac(a2-3)Gal(b1-4)[Fuc(a1-3)]GlcNAc(b1-3)Gal(b1-4)GlcNAc
Outline: as §1

[26] = target: Neu5Ac(a2-3)GalNAc
Outline: as §1

[27] = target: Neu5Ac(a2-6)Gal(b1-4)GlcNAc(b1-2)Man(a1-6)Man(b1-4)GlcNAc(b1-4)GlcNAc
Outline: as §1

[28] = target: Neu5Ac(a2-6)Gal(b1-4)GlcNAc(b1-3)Gal(b1-4)[Fuc(a1-3)]GlcNAc(b1-3)Gal(b1-4)[Fuc(a1-3)]GlcNAc
Outline: as §1

[29] = target: Neu5Ac(a2-8)Neu5Ac
Outline: as §1

[30] = target: Neu5Gc(a2-3)Gal(b1-3)GlcNAc
Outline: as §1

B1: Mermaid1 (Stilbonema majum) (protein)
chain: MGSSHHHHHHSSGLVPRGSHMAASGWLRSPQGTVVKLYRRSLSWSKADEFCKDVDGRLVVDRTADMHLFLIKNVLKEKKSRVWVGLRRTAPHSRTWIWSDGTRQNEDDLDANLWLRDEPNDAAGEEECALFMYSPWEKAWGLNDYLCRGGCRSYQFICEKWIR
glycan array binding signal (z-score) [1]: 0.715 | glycan array binding signal (z-score) [2]: -0.28 | glycan array binding signal (z-score) [3]: -0.17 | glycan array binding signal (z-score) [4]: 0.37 | glycan array binding signal (z-score) [5]: -0.524 | glycan array binding signal (z-score) [6]: -0.911 | glycan array binding signal (z-score) [7]: -0.59 | glycan array binding signal (z-score) [8]: 3.48 | glycan array binding signal (z-score) [9]: 0.714 | glycan array binding signal (z-score) [10]: -0.379 | glycan array binding signal (z-score) [11]: -0.645 | glycan array binding signal (z-score) [12]: -0.663 | glycan array binding signal (z-score) [13]: -0.864 | glycan array binding signal (z-score) [14]: 0.313 | glycan array binding signal (z-score) [15]: -0.029 | glycan array binding signal (z-score) [16]: 0.762 | glycan array binding signal (z-score) [17]: -0.841 | glycan array binding signal (z-score) [18]: -0.285 | glycan array binding signal (z-score) [19]: 8.49 | glycan array binding signal (z-score) [20]: 0.152 | glycan array binding signal (z-score) [21]: 0.494 | glycan array binding signal (z-score) [22]: 2.98 | glycan array binding signal (z-score) [23]: -0.428 | glycan array binding signal (z-score) [24]: 5.42 | glycan array binding signal (z-score) [25]: -0.359 | glycan array binding signal (z-score) [26]: -0.535 | glycan array binding signal (z-score) [27]: -0.437 | glycan array binding signal (z-score) [28]: -0.822 | glycan array binding signal (z-score) [29]: -0.351 | glycan array binding signal (z-score) [30]: -0.396
